Source: PubChem (National Center for Advancing Translational Sciences (NCATS))
This is a sample that favours compounds with a hit; in the whole collection about 14% have one here.
CRE Fsk mod: CRE-bla signaling modulation under forskolin stimulation; CHO CRE-bla reporter (cAMP response element driving beta-lactamase), forskolin EC10, beta-lactamase ratio; Potency, µM (highest dose often 38.2 µM), without a hit: at the top dose activity change, negative = inhibition, actives largely listed as activators; 2.5% of 71,000 active; AID 662; active means well fitted activation curve with a large enough effect in the signal ratio, with a control signal flat, not every such curve was filed as active; inconclusive means small, poorly fitted or top-dose-only effect, or effect the other way, or a change in a side signal; the % refers to the signal ratio; further: potency means the concentration at half of the fitted maximal effect; % of control where 0% means no effect
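Forskolin analogue NKH 477 at EC10 stimulated CRE-driven beta-lactamase in CHO cells alongside compound dilution series. Beta-lactamase was measured with CCF4, excitation 405 nm, emission ratio 460/530 nm.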
A350 fluor: compound fluoresces in the Alexa 350 spectral region. Compound autofluorescence, 340/450 nm, Alexa 350 dye-equivalents; stronger effect = higher value. max dye-equivalent concentration, M. 11% of 59,000 active; in the data active means max dye-equivalent concentration above about 10 nM; inconclusive means mostly about 1.1 nM to 9.6 nM
4-MU autofl: 4-MU region autofluorescence; AID 589; 11% of 59,000 active; compound autofluorescence, 340/450 nm, 4-MU equivalents; stronger effect = higher value; max dye-equivalent concentration, M; in the data active means max dye-equivalent concentration above about 10 nM; inconclusive means mostly about 1.1 nM to 9.6 nM
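Compounds in 100 mM Tris, pH 8.0, sat 15 min at room temperature before fluorescence was read at 340 nm excitation/450 nm emission; a per-plate six-point 4-MU standard curve converted signals to dye-equivalent concentration at each compound concentration.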
HADH2 inh: HADH2 (human) dehydrogenase inhibition; recombinant HADH2, NADH fluorescence, beta-hydroxybutyryl-CoA; Q99714; 3.4% of 73,000 active; Potency, µM (highest dose often 57.1 µM), for inactives: at the highest dose activity change, negative = inhibition, usual class: inhibitors; further: potency means the concentration at half of the fitted maximal effect; on the % scale 0 is the no-effect control and ±100 the full control effect; nearly all actives have a fitted effect of over 60% in size
Target sequence (Q99714 whole entry, looked up, one chain of several): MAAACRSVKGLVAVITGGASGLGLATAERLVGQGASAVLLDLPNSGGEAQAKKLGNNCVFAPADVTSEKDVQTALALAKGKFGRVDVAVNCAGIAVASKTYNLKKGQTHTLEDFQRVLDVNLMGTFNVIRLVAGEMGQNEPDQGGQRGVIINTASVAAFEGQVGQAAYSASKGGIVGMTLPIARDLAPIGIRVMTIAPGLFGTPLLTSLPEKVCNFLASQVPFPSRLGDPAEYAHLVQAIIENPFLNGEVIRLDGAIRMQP
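NADH fluorescence (ex 360/em 450 nm) read every 30 s for 4 min; activity taken as last-minus-first time point difference. Enzyme 20 nM, NAD+ 1 mM, beta-hydroxybutyryl-CoA 90 uM, pH 9.0 Tris buffer.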
AID923: qHTS Assay for Allosteric/Competitive Inhibitors of Caspase-1: Spectroscopic Profiling in AFC Spectral Region | AID 923, 2007 | compound fluorescence, AFC spectral region (405/520 nm) | 1.1% of 75,000 active | Potency, µM (titrated, usually from 57.5 µM), for inactives: at the top dose fluorescence increase, actives largely listed as activators; further: potency means the concentration at half of the fitted maximal effect; 0% is about no effect
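Compound autofluorescence profiled at 405 nm ex/520 nm em during kinetic caspase 1 run (50 nM enzyme, 5 uM Ac-WEHD-AFC, HEPES pH 7.5, 10 mM DTT). Titration up to 57 uM; baseline from regression intercept, normalized to AFC standard curve.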
HSD17B inh: blocks hydroxysteroid 17-beta dehydrogenase activity; Q99714; recombinant HSD17B10, NADH fluorescence kinetic; Potency, µM (highest dose often 57.1 µM), for the others: at the highest dose activity change, negative = inhibition, actives largely listed as inhibitors; 7.6% of 75,000 active;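 further: the protocol describes HADH2 (HSD17B10) and not the HSD17B4 of the title; potency means the concentration at half of the fitted maximal effect; on the % scale 0 is the no-effect control and ±100 the full control effect; nearly all actives have a fitted effect of over 70% in size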
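Enzyme plus compound, 15 min room temperature; substrate mix added (NAD+ 1 mM, beta-hydroxybutyryl-CoA 90 uM final); plates read kinetically for NADH fluorescence. HADH2 was His-tagged, E. coli-derived, 20 nM.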
An asterisk follows results filed as active; i = inactive; ? = inconclusive; . = not tested or not shown; ! = not active in a repeat; [ ] = another dose, or the depositor's remark. Unless noted, the call rests on the fitted dose curve; in most records, active means well fitted curve in the direction sought with a large enough effect; inconclusive means small, poorly fitted or top-dose-only effect, or another doubt; inactive means no such curve, though single readings can be large; an effect the other way counts as inactive or inconclusive.

SMILES	CRE Fsk mod	A350 fluor	4-MU autofl	HADH2 inh	AID923	HSD17B inh
CC1(C)C=Cc2cc3ccc(=O)oc3cc2O1	.	.	.	.	3%	32µM*
Cc1ccc(C)c(N2CCN(C(=O)c3cc4ccccc4oc3=O)CC2)c1	19%	.	.	-9%	-3%	-7%
COCCCNC(=O)c1ccccc1NS(=O)(=O)c1ccc(C)cc1	11%	i	i	-15%	1%	32µM*
C=CCn1c(SCc2cccnc2)nnc1-c1ccncc1	?	i	i	-8%	0%	6%
CN1CCCC[C@@H]1CCN1c2ccccc2Sc2ccc(S(C)=O)cc21 (stereo partly specified)	?	?	?	4µM*!	-5%[11.5 µM]	-16%[11.4 µM]
CCOC(=O)c1cnc(-n2nc(C)cc2C)nc1Nc1ccc(N(C)C)cc1	0.63µM*	i	i	3%	2%	-8%
CCn1c(SCC(=O)Nc2oc(-c3ccccc3)c(-c3ccccc3)c2C#N)nnc1-c1ccco1	?	i	i	?	3%	?
c1ccc(-c2ccc(N3CC[C@@]4(CCCNC4)C3)cc2)cc1	-7%	i	i	17%	0%	25µM*
CCc1ccc2c(c1)c1nc(C)sc1n2CC	?	i	i	5%	0%	6%
O=C(c1ccncc1)N1CCC2(CCCN(c3ccc(-c4ccccc4)cc3)C2)CC1	?	i	i	13%	1%	-2%
CCOC(=O)CC(=O)CSc1ccc2nnc(-c3ccc(F)cc3)n2n1	?	?	?	-7%	0%	?
NC(=O)c1sc2nc3c(c(-c4ccco4)c2c1N)CCC3	-12%	i	i	?	5%	-19%
COc1ccc2oc(=O)c(C(=O)N3CCN(c4ccccc4)CC3)cc2c1	?	3.8e-08M*	3.1e-08M*	-2%	3%	0%
COc1cc2c(cc1NCc1ccccn1)oc1ccccc12	?	i	i	?	3%	13µM*
CCOC(=O)Cn1cc(C(=O)c2ccco2)c2ccccc21	3%	?	i	-1%	1%	0%
O=C(O)C1Cc2c([nH]c3ccccc23)C(c2ccc3c(c2)OCO3)N1 (stereo unspecified)	?	3.1e-08M*	2.6e-08M*	-17%	9%	32µM*
CC1CCCCN1C(=O)c1ccccc1NC(=O)c1ccco1 (stereo unspecified)	-7%	?	i	2%	0%	-1%
Cc1ccc2cccc(S(=O)(=O)NC3CCS(=O)(=O)C3)c2n1 (stereo unspecified)	21%	1.8e-07M*	1.8e-07M*	?	1%	25µM*
CCCC(=O)Nc1ccc(-c2nc3cc(C)c(C)cc3o2)cc1	2%	1.1e-08M*	1e-08M*	-2%	-2%	61%
Cc1cc(C)n2c3c(c(C#N)c2n1)CC(C)(C)OC3	.	9.4e-08M*	8e-08M*	.	.	.
Cc1cc(C(=O)CSc2nnnn2C)c(C)n1CCc1ccc(Cl)cc1	-11%	i	i	13%	-1%	-20%
CSCCC1NC2(C(=O)Nc3c(Cl)cccc32)[C@@H]2C(=O)N(C3CCCC3)C(=O)[C@H]12 (stereo partly specified)	-9%	6.4e-08M*	4.9e-08M*	25%	-2%	?
O=C1CC(C(=O)Nc2ccc(O)c(C(=O)O)c2)C(c2ccccc2)O1 (stereo unspecified)	-8%	?	?	25µM*	2%	32µM*
CC(=O)N1CCC2(CC1)CN(c1ccccn1)C2	-9%	i	i	-10%	-6%	25µM*
C/C(=N\O)C(=O)NCCCNCCCN(C)C	.	i	i	.	.	.
SMILES	CRE Fsk mod	A350 fluor	4-MU autofl	HADH2 inh	AID923	HSD17B inh
COc1ccc2[nH]c(=O)c(CN(CC3CCCO3)C(=O)Nc3ccc(F)cc3)cc2c1 (stereo unspecified)	18%	1.2e-07M*	1e-07M*	-17%	-2%	25µM*
CN(c1ccccc1)S(=O)(=O)c1cccc(C(=O)N2CCN(c3ccccn3)CC2)c1	2%	i	i	6%	0%	1%
C[C@@H](C(=O)NCc1cccc2ccccc12)[C@H]1C[C@]1(C)[C@H](NC(=O)OCc1ccccc1)c1ccccc1	?	.	.	10%	-4%	32µM*
CCCCCCN(C(=O)CCCCCN1C(=O)NC(c2ccc(-c3ccccc3)cc2)C(C(=O)OCc2ccccc2)=C1C)C(C(=O)NCCCC)c1ccc(O)c(C(=O)OC)c1 (stereo unspecified)	0%	.	.	-7%	-2%	32µM*
Cc1ccc(NC(=O)CN(C)S(=O)(=O)c2cccc3nsnc23)cc1Cl	?	4.6e-08M*	?	2%	0%	-7%
CCc1cc2c(nc1CC)CCN(CC/C(C)=N/O[C@@H](C)CN1CCCCc3nc(C)c(C)cc31)C2	.	.	.	3%[11.4 µM]	-3%[11.5 µM]	5%[11.4 µM]
CC(=O)Nc1ccc2oc(-c3cc(F)c(F)cc3Cl)nc2c1	7%	1e-07M*	9.4e-08M*	155%	1%	3.2µM*
Cc1ccc(-c2nc(CS(=O)CC(=O)NCCCN3CC(C)CC(C)C3)c(C)o2)cc1 (stereo unspecified)	-4%	.	.	6%	-2%	1%
O=c1ccc(S(=O)(=O)N2CCC(Cc3ccccc3)CC2)c[nH]1	?	i	i	8%	-1%	-12%
O=C(C1CCCC1)N(c1ccccc1)C1C=CS(=O)(=O)C1 (stereo unspecified)	-2%	i	i	-12%	-1%	-7%
COCCN1Cc2cccc(C(=O)Nc3ccc(S(=O)(=O)N4CCCCC4)cc3)c2C1=O	?	i	i	8%	2%	-4%
Cc1nc(CSc2nc3[nH]ncc3c(=O)n2-c2ccccc2)cs1	?	i	i	1%	0%	-4%
COC(=O)c1ccc(Oc2c(C)oc3c(CN4CCN(C)CC4)c(O)ccc3c2=O)cc1	8%	2.7e-06M*	1.9e-06M*	-165%	11%	32µM*
CCNc1cc2n(c(=O)n1)CCc1cc(OC)c(OC)cc1-2	10µM*	6.2e-08M*	5e-08M*	25µM*	3%	25µM*
Cc1cccc(OCCSc2cc(C)nc(N)n2)c1	24%	.	.	1%	5%	-14%
CCn1cc(C(=O)Nc2cccc(NC(C)=O)c2)c2cc(OC)c(OC)cc2c1=O	?	i	i	-5%	-1%	-1%
CC(=O)Nc1cccc2c1C(=O)NC2=O	?	4.4e-07M*	3e-07M*	-10%	-1%	32µM*
Clc1cccc(Cl)c1Cn1cnc2c(N3CCCCCC3)ncnc21	2µM*	?	?	10%	1%	16%
O=C1Nc2ccc(I)cc2/C1=C/c1cc(Br)c(O)c(Br)c1	?	i	i	13µM*	-3%	7.9µM*
N#Cc1c(N)nc2c(c1-c1ccccc1)CCCC2	.	.	.	39%	-3%	?
